From the supplement of paper PMC9135407 come the findings set out here.

The assay has as its system primary human hepatic stellate cells (donor 1). As to the kind of experiment: scaled lipid accumulation score (0 = DMSO-like, 1 = nortriptyline-like); higher = stronger HSC inactivation (lipid re-accumulation), active = hit call of the paper. The note with it: 48 h.
The mark [1] stands for this setting: library stock concentration: 1 mM.
The mark [2] stands for this setting: library stock concentration: 10 mM.
Setting [3] is: library stock concentration: 80 uM.
Setting [4] is: library stock concentration: 400 uM.
The mark [5] stands for this setting: library stock concentration: 2 mM.
[6] abbreviates: library stock concentration: 3.33 mM.

The structures appear in SMILES notation. Where “and” joins values, the source holds several entries; their conditions need not be identical. Identical values can stand only once. Counter-ions that a name gives are not always drawn. Among all 5,800 compounds or so, about 620 (11%) showed activity. Many of the other results were omitted from the sample, so actives are more common in it than they were. Values without a mark were called inactive.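 How the source made its calls: active = score above a cut-off or among the top three wells of a plate; in these data no inactive exceeds 0.85.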 Where only a bound is given, the exact number is not on record here.

Consider `O=C(O)CCCCC1CCSS1` (racemic) [DL-.alpha.-Lipoic Acid], for which the “scaled lipid accumulation score” value under setting [1] is at most 0.
Regarding `C[C@H]1C[C@H]2[C@@H]3CCC4=CC(=O)C=C[C@]4(C)[C@@]3(F)[C@@H](O)C[C@]2(C)[C@@]1(O)C(=O)COP(=O)(O)O`, under setting [2], the “scaled lipid accumulation score” value is at most 0.
In the case of `CC[C@@H]1C(=O)N(C)c2cnc(Nc3ccc(C(=O)N[C@H]4CC[C@H](N5CCN(CC6CC6)CC5)CC4)cc3OC)nc2N1C(C)C` [Volasertib] [listing 1 of 2 here], the “scaled lipid accumulation score” value under setting [2] was 1.17 (active).
For `CC[C@@H]1C(=O)N(C)c2cnc(Nc3ccc(C(=O)NC4CCN(C)CC4)cc3OC)nc2N1C1CCCC1` [listing 1 of 2 here], the “scaled lipid accumulation score” value runs as follows: under setting [3], 0.007; under setting [4], 0.527; under setting [5], 0.722 and 0.628; under setting [6], 0.569; under setting [2], 0.749 and 0.538 and 0.259.
Consider `CC[C@@H]1C(=O)N(C)c2cnc(Nc3ccc(C(=O)N[C@H]4CC[C@H](N5CCN(CC6CC6)CC5)CC4)cc3OC)nc2N1C(C)C` [Volasertib] [listing 2 of 2 here], for which the “scaled lipid accumulation score” value under setting [3] is 0.154, the “scaled lipid accumulation score” value under setting [4] was 0.358 and the “scaled lipid accumulation score” value under setting [5] is 0.451.
Take `CC[C@@H]1C(=O)N(C)c2cnc(Nc3ccc(C(=O)N[C@H]4CC[C@H](N5CCN(CC6CC6)CC5)CC4)cc3OC)nc2N1C(C)C` [Volasertib (BI 6727)]: the “scaled lipid accumulation score” value is, setting by setting: under setting [6], 0.97 (active); under setting [2], 0.916 (active).
As for `COc1cc(C(=O)NC2CCN(C)CC2)ccc1Nc1ncc2c(n1)N(C1CCCC1)CCC(=O)N2C(C)C` [listing 1 of 2 here], under setting [2], the “scaled lipid accumulation score” value is 0.868 (active).
`CCOc1cc(N2CCC(O)CC2)ccc1Nc1ncc2c(n1)N(C)c1ccccc1C(=O)N2C`: the “scaled lipid accumulation score” value is at most -0.009 under setting [3]; 0.026 under setting [4]; at most -0.009 under setting [5]; at most -0.009 under setting [6]; 0.473 and 0.012 under setting [2].
`COc1cc(C(=O)NC2CCN(C)CC2)ccc1Nc1ncc2c(n1)N(C1CCCC1)C(C)CC(=O)N2C` (stereo not given): the “scaled lipid accumulation score” value under setting [3] is at most 0, the “scaled lipid accumulation score” value under setting [4] is at most 0, the “scaled lipid accumulation score” value under setting [5] is 0.177 and the “scaled lipid accumulation score” value under setting [2] is 0.428.
On to `CC(C)CCN1c2nc(Nc3cc(F)c(O)c(F)c3)ncc2N(C)C(=O)C1C` (stereo not given), for which the “scaled lipid accumulation score” value was at most -0.001 under setting [3]; ≤ -0.001 and ≤ -0.005 under setting [4]; ≤ -0.001 and 0.123 under setting [5]; at most 0 under setting [6]; ≤ 0 and ≤ -0.001 and 0.36 under setting [2].
Regarding `CC[C@@H]1C(=O)N(C)c2cnc(Nc3ccc(C(=O)NC4CCN(C)CC4)cc3OC)nc2N1C1CCCC1` [listing 2 of 2 here], under setting [4], the “scaled lipid accumulation score” value is 1.02 (active).
For the molecule `COc1cc(C(=O)NC2CCN(C)CC2)ccc1Nc1ncc2c(n1)N(C1CCCC1)CCC(=O)N2C(C)C` [listing 2 of 2 here], the “scaled lipid accumulation score” value by setting is: under setting [3], at most 0; under setting [4], at most 0; under setting [5], 0.132.
For `COc1cc(C(=O)NC2CCN(C)CC2)ccc1Nc1ncc2c(n1)N(C1CCCC1)CC(F)(F)C(=O)N2C`, the “scaled lipid accumulation score” value under setting [6] is 0.271 and the “scaled lipid accumulation score” value under setting [2] is 0.722.
For the molecule `CC(=O)Nc1cccc(-n2c(=O)n(C3CC3)c(=O)c3c(Nc4ccc(I)cc4F)n(C)c(=O)c(C)c32)c1`, the “scaled lipid accumulation score” value under setting [3] was at most -0.009; the “scaled lipid accumulation score” value under setting [4] is at most -0.003; the “scaled lipid accumulation score” value under setting [5] is 0.049; the “scaled lipid accumulation score” value under setting [6] is at most 0; the “scaled lipid accumulation score” value under setting [2] was ≤ 0 and 0.058.
Regarding `O=C(N/N=C/c1ccc(O)c(O)c1)c1cc2ccccc2cc1O` [Dynasore], the “scaled lipid accumulation score” value was at most -0.009 under setting [6] and 0.182 under setting [2].
In the case of `CN=C(N)NCCC[C@H](N)C(=O)O` [L-Ornithine, N5-[imino(methylamino)methyl]-[CAS]], under setting [2], the “scaled lipid accumulation score” value was at most 0.
On to `O=C(O[C@H]1[C@H](Oc2ccccc2COC(=O)C2(O)C=CCCC2=O)O[C@H](CO)[C@@H](O)[C@@H]1O)c1ccccc1` (stereo not given in full), for which the “scaled lipid accumulation score” value under setting [2] was at most 0.
Consider `COc1cccc(OC)c1OCCNCC1COc2ccccc2O1` (stereo not given) [WB 4101 hydrochloride], for which the “scaled lipid accumulation score” value under setting [2] is 0.337.
With `COc1cccc(OC)c1OCCNCC1COc2ccccc2O1` (stereo not given) [WB-4101 hydrochloride], the “scaled lipid accumulation score” value under setting [2] is 0.182.
In the case of `CCCCC[C@@H](O)/C=C/[C@H]1[C@H](C/C=C\CCCC(=O)O)[C@H](O)C[C@@H]1O` [ent-Prostaglandin F2.alpha.], the “scaled lipid accumulation score” value under setting [1] was at most 0.
Same read-out and setting: the same measure for `CCOC(=O)/C=C/[C@H](CC(C)C)NC(=O)[C@H](CO)NC(=O)[C@@H](NC(=O)c1cccc(O)c1C)C(C)C`: at most 0.
For `C[C@@H]1C(=O)NC2=Nc3cccc(Cl)c3CN21` [Quazinone], under setting [2], the “scaled lipid accumulation score” value was at most 0.
Take `N=C1C=CC(=C(c2ccc(N)cc2)c2ccc(N)cc2)C=C1` [Pararosaniline pamoate]: the “scaled lipid accumulation score” value runs as follows: (library stock concentration: 3 mM) 0.375; under setting [2], 0.435.
Regarding `C=CC(=O)Nc1cccc(Nc2nc(NC3CCC(N(C)C)CC3)nc3c2ncn3C(C)C)c1` (stereo not given), the “scaled lipid accumulation score” value reads like this: under setting [3], at most 0; under setting [4], at most 0; under setting [5], at most 0; under setting [2], 0.782.
With `CCCCC[C@H](O)/C=C/[C@H]1C=CC(=O)[C@@H]1CCCCCCC(=O)OCC` [Prostaglandin A1 ethyl ester], under setting [1], the “scaled lipid accumulation score” value was at most 0.
Consider `NC(N)=O`, for which the “scaled lipid accumulation score” value was at most 0 under setting [2] and at most 0 (library stock concentration: 33.3 mM).
Consider `CC/C=C\C/C=C\C/C=C\C/C=C\CCCCC(=O)O` [Stearidonic Acid], for which the “scaled lipid accumulation score” value under setting [1] was at most 0.
The same measure, in the same setting: the figure for `C=C1C[C@H](O)[C@H](C/C=C\CCCC(=O)O)[C@H]1/C=C/C(=O)CCCCC` [11-deoxy-11-methylene-15-keto Prostaglandin D2] is at most 0.
Take `COc1cc(C(=O)N2CCC(N3CCN(C)CC3)CC2)ccc1Nc1ncc2c(n1)N(C)c1ccccc1C(=O)N2C` [listing 1 of 2 here]: under setting [2], the “scaled lipid accumulation score” value was 0.929 (active).
For the molecule `COc1cc(N2CCC(N3CCN(C)CC3)CC2)ccc1Nc1ncc(Cl)c(-c2c[nH]c3ccccc23)n1` [listing 1 of 2 here], the “scaled lipid accumulation score” value runs as follows: under setting [5], 0.981 (active); under setting [2], 0.967 (active).
With `COc1cc(N2CCC(N3CCN(C)CC3)CC2)ccc1Nc1ncc(Cl)c(-c2c[nH]c3ccccc23)n1` [listing 2 of 2 here], the “scaled lipid accumulation score” value by setting is: under setting [3], 0.057; under setting [4], 0.358.
Regarding `COc1cc(N2CCC(N)CC2)ccc1Nc1ncc(Cl)c(-c2c[nH]c3ccccc23)n1`, the “scaled lipid accumulation score” value by setting is: under setting [6], 0.146; under setting [2], 0.238.
Take `COc1cc(N2CCN(C)CC2)ccc1Nc1ncc2c(n1)N(C)c1ccccc1C(=O)N2C`: the “scaled lipid accumulation score” value under setting [3] was 0.087, the “scaled lipid accumulation score” value under setting [4] was 0.062, the “scaled lipid accumulation score” value under setting [5] was 0.241 and the “scaled lipid accumulation score” value under setting [2] was 0.703.
As to `COc1cc(C(=O)N2CCC(N3CCN(C)CC3)CC2)ccc1Nc1ncc2c(n1)N(C)c1ccccc1C(=O)N2C` [listing 2 of 2 here], the “scaled lipid accumulation score” value was at most 0 under setting [3], 0.015 under setting [4] and 0.329 under setting [5].
Turning to `CCCCCCCCCCCCCCC(F)C(=O)O` (stereo not given) [2-Fluoropalmitic Acid], under setting [1], the “scaled lipid accumulation score” value is at most 0.
In the case of `CCCCCCCCCCCCCCC(F)C(=O)O` (stereo not given) [2-Fluoropalmitic acid], the “scaled lipid accumulation score” value under setting [1] was at most -0.021.
As for `CCCCCC(=O)/C=C/[C@H]1[C@H](O)CC(=O)[C@@H]1C/C=C\CCCC(=O)O` [15-keto Prostaglandin E2], the “scaled lipid accumulation score” value under setting [1] is at most 0.
For `CO[C@@H]1[C@@H](O[C@@H]2O[C@H](C)[C@@H](O[C@H]3C[C@@](C)(O)[C@@H](OC(=O)CC(C)C)[C@H](C)O3)[C@H](N(C)C)[C@H]2O)[C@@H](CC=O)C[C@@H](C)[C@@H](O)/C=C/C=C/C[C@@H](C)OC(=O)C[C@H]1O`, the “scaled lipid accumulation score” value under setting [2] is 0.014.
For the molecule `CCCCCC(O)C=CC1C(O)CC(O)C1CCCCCCC(=O)O` (stereo not given) [Prostaglandin  F1a], the “scaled lipid accumulation score” value under setting [1] was at most -0.021.
Regarding `COc1cc(/C=C(\C#N)C(=O)Nc2nnc(C(F)(F)F)s2)ccc1OCc1ccc(C(F)(F)F)cc1C(F)(F)F`, the “scaled lipid accumulation score” value under setting [2] is at most 0.
As for `O=c1cc(-c2ccc(O)cc2)oc2c([C@@H]3O[C@H](CO)[C@@H](O)[C@H](O)[C@H]3O)c(O)cc(O)c12` [Vitexin], the “scaled lipid accumulation score” value is at most 0.
On to `CN(C)c1ccc2nc3ccc(=[N+](C)C)cc-3sc2c1` [Methylene blue], for which the “scaled lipid accumulation score” value (library stock concentration: 5.9 mM) is 0.252.
In the case of `CCCCCCCC/C=C\CCCCCCCC(=O)c1nc2ncccc2o1` [Oleoyl Oxazolopyridine], the “scaled lipid accumulation score” value under setting [1] is 0.017.
Turning to `O=C1c2ccccc2C(=O)c2c1ccc(O)c2O` [Alizarin], the “scaled lipid accumulation score” value is, setting by setting: under setting [6], at most 0; under setting [2], at most 0.
With `CC(C)=CCC1=C(O)C(=O)c2ccccc2C1=O` [Lapachol], the “scaled lipid accumulation score” value under setting [2] is at most 0.
As to `CC1(C)C(=O)N=C2C1=C(O)C(=O)c1ccccc12`, the “scaled lipid accumulation score” value under setting [2] was 0.923 (active).
`Cc1ccc(/C=C2\CNC/C(=C\c3ccc(C)cc3)C2=O)cc1.Cl`: under setting [2], the “scaled lipid accumulation score” value was 1.43 (active).
`CC1(C)C=C(CN2C/C(=C\c3ccc(F)cc3)C(=O)/C(=C/c3ccc(F)cc3)C2)C(C)(C)N1O`: the “scaled lipid accumulation score” value reads like this: under setting [6], 0.264; under setting [2], 0.694.
As for `COc1ccc(/C=C2\COc3ccc(C)cc3C2=O)cc1O`, the “scaled lipid accumulation score” value under setting [2] was 0.275.
With `CN(C)CCSSCCNC(=O)C1CCN(C(=O)CSc2ccc(Cl)cc2)CC1`, the “scaled lipid accumulation score” value reads like this: under setting [6], at most -0.009; under setting [2], at most 0.
Regarding `CCCCC[C@H](O)/C=C/[C@@H]1[C@@H](C/C=C\CCCC(=O)NCCO)[C@@H](O)C[C@@H]1O` [11.beta.-Prostaglandin F2.alpha. Ethanolamide], the “scaled lipid accumulation score” value under setting [1] was at most 0.
As to `CCCCC/C=C\C/C=C\C/C=C\C=C\[C@@H](O)CCCC(=O)O`, the “scaled lipid accumulation score” value (library stock concentration: 100 uM) was at most -0.021.
Regarding `CN(C)CCOc1cc(-c2cn[nH]c2)ccc1NC(=O)C1COc2ccccc2O1` (stereo not given) [listing 1 of 2 here], under setting [2], the “scaled lipid accumulation score” value was 1.08 (active).
For the molecule `O=C(Nc1ccc(-c2cn[nH]c2)cc1)C1COc2ccccc2O1` (stereo not given) [Rho Kinase Inhibitor V], the “scaled lipid accumulation score” value under setting [6] is at most 0.
For `CN(C)CCOc1cc(-c2cn[nH]c2)ccc1NC(=O)C1COc2ccccc2O1` (stereo not given) [listing 2 of 2 here], the “scaled lipid accumulation score” value was at most -0.005 under setting [4] and 0.383 under setting [5].
With `CCCCCCCCCCCCCCCCCC=CC(=O)O` [.DELTA.2-cis Eicosenoic Acid], the “scaled lipid accumulation score” value under setting [1] is 0.011.
With `CCCCC/C=C\C/C=C\CC/C=C\CCCC(=O)OCC` [Pinolenic Acid ethyl ester], the “scaled lipid accumulation score” value under setting [1] was at most 0.
